In PubChem BioAssay AID488841 (Sanford-Burnham Center for Chemical Genomics, 2010) one finds inhibition data, which are given here for 95 compounds.

Among all 1,400 compounds or so, about 380 (27%) were called active.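 Rule for the calls: active = mean inhibition above 50% across duplicate retests at 10 µM; inactive = the rest.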 The list shows a part of the results.

This assay in a line: yeast NALP1 reporter signal suppression – S. cerevisiae, luminescence, single concentration, NALP1 inhibitor project, confirmation (AID 488841).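 Note: plate controls were DMSO in galactose medium for no effect and cells in plain SD medium for full effect.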 As to conditions: S. cerevisiae NALP1/ASC/Caspase-1 reporter, beta-gal luminescence; at 10 µM; stronger effect = higher value.
For `COc1cccc(N2C(=O)C(O)=C(C(C)=O)C2c2ccc(OC)c(OC)c2)c1` (stereo not given), the inhibition was 33.1% (inactive). Regarding `CCc1ccc(NCc2nc(-c3ccccc3)no2)cc1`, the inhibition is 46.7% (inactive). On to `CC(/C=N/NC(=O)CCn1nnc2ccccc21)=C\c1ccccc1`, for which the inhibition is 38.2% (inactive). Consider `O=c1c(Br)c(N2CCCC2)cnn1-c1ccccc1`, for which the inhibition was 41.4% (inactive). Next, `O=C(CCN1CCc2ccccc2C(c2ccccc2)C1)c1ccc2c(c1)OCCO2` (stereo not given): 30% (inactive); `OCCCN=c1cc(-c2ccccc2)oc2ccc(Cl)cc12`: 43.6% (inactive); `O=C(/C=C/c1ccccc1Cl)c1ccc[nH]1`: 73% (active). As to `Cc1ccc(N/C=C/C(=O)C(C)(C)C)c(O)c1`, the inhibition was 31.6% (inactive). Regarding `C/C(=C(\C#N)C(=O)NCc1ccccc1)N(C)C`, the inhibition was 33.3% (inactive). For `CN1/C(=C\C(=O)c2cccs2)C(C)(C)c2ccccc21`, the inhibition was 35.5% (inactive). In the case of `CNc1nc(SCc2ccc(C)cc2)nc2c1CCCC2`, the inhibition was 98.8% (active). Take `COc1ccc(NC(=O)C2CCN(C(=O)c3ccc(OC)cc3)CC2)cc1`: the inhibition is 18.7% (inactive).

On to `COC(=O)c1ccc(/C=C(\C#N)C(=O)NC(C)c2ccccc2)cc1` (stereo not given), for which the inhibition was 23.2% (inactive).

With `COc1ccc(-c2noc(CCC(=O)N3CCC(C)CC3)n2)cc1`, the inhibition is 48% (inactive).

As to `Cn1cc(C(=O)NCc2ccc(F)cc2)c(=O)c2cc(S(=O)(=O)N3CCCCC3)ccc21`, the inhibition was 32.6% (inactive). Next, `COc1ccc(C(=O)NC(=S)Nc2ccccc2N2CCCCC2)cc1[N+](=O)[O-]`: 51.9% (active). In the case of `O=C(Nc1nc(-c2ccncc2)cs1)c1ccc(S(=O)(=O)N2CCOCC2)cc1`, the inhibition was 28.9% (inactive).

As for `CCSc1nnc(NC(=O)c2ccc(C)o2)s1`, the inhibition was 54.3% (active).

On to `O=C(NC(=O)N1CCN(c2ccc(F)cc2)CC1)c1ccccc1`, for which the inhibition is 32.6% (inactive). Consider `O=C(Oc1cccc2cccnc12)c1ccc(N2C(=O)C3C4CCC(C4)C3C2=O)cc1` (stereo not given), for which the inhibition was 31% (inactive). As to `O=C(/C=C/c1ccc2c(c1)OCCCO2)c1ccccc1O`, the inhibition is 61.6% (active). Next, `CCc1cccc(CC)c1NC(=S)NCCc1c(C)[nH]c2ccccc12`: 37.9% (inactive). As to `O=C(O)Cn1nc(-c2ccccc2)oc1=O`, the inhibition was 27.4% (inactive).

On to `CN(C)c1nc(N)nc(CSc2nnnn2-c2ccc(C(=O)O)cc2)n1`, for which the inhibition is 29.5% (inactive). Consider `C=CCc1cc(Cl)ccc1OCCNCCCOC`, for which the inhibition was 45.8% (inactive). Take `COC1=C(Nc2ccc(O)cc2)C(=O)c2ccccc2C1=O`: the inhibition was 32.3% (inactive). As to `CCCCCCCCCCCCCCCC[n+]1cccc(C(=O)N(CC)CC)c1`, the inhibition is 80.4% (active). For the compound `Cc1ccc(CSCCNC(=O)CSCc2ccc([N+](=O)[O-])cc2)cc1`, the inhibition was 59.9% (active). With `Oc1c(Cl)cc(Cl)c(Cl)c1Cc1c(O)c(Cl)cc(Cl)c1Cl`, the inhibition was 99.9% (active). Next, `COc1ccccc1OCCN1CSC(=S)N(C)C1`: 47% (inactive). Next, `O=C(Nc1ccc(Cl)c(Cl)c1)c1ccncc1`: 49.2% (inactive); `Cc1cc(C)c(S(=O)(=O)Nc2ccc(OCC(=O)O)cc2)c(C)c1`: 27.6% (inactive).

Regarding `Cn1cc(CC(=O)Nc2cccc(C#N)c2)c2ccccc21`, the inhibition is 26.6% (inactive). On to `Cc1ccc(Nc2nnc(SCC(=O)Nc3ccc(S(=O)(=O)N4CCOCC4)cc3)s2)cc1`, for which the inhibition is 18.2% (inactive). For `CC(=O)c1ccc(NC(=O)/C=C/c2ccc(C)cc2)cc1`, the inhibition was 48.6% (inactive). As for `Cc1cccc(OCCCSc2nc3ccc(C)cc3[nH]2)c1`, the inhibition is 56.4% (active).

As to `CC1CN(S(=O)(=O)c2ccc(C(=O)Nc3nc(-c4cc5ccccc5o4)cs3)cc2)CC(C)O1` (stereo not given), the inhibition is 30.1% (inactive).

Take `CCc1ccc(C(=O)NC(CC(C)C)C(=O)O)cc1` (stereo not given): the inhibition is 24.6% (inactive). On to `Cc1ccc(NC(=O)/C=C\C(=O)NCC(=O)O)cc1C`, for which the inhibition was 30.8% (inactive). As to `COc1ccc(Cl)cc1C(=O)O/N=C(\N)c1ccc(Cl)cc1`, the inhibition was 35.3% (inactive). For the compound `Cc1sc(NC(=O)c2ccco2)nc1-c1ccccc1`, the inhibition was 73% (active). As to `C/C(=N/NC(=O)c1nnn(-c2nonc2N)c1COc1ccccc1)c1ccc(O)cc1`, the inhibition is 22.6% (inactive). In the case of `O=C(Nc1cccc(O)c1)c1cc(-c2ccco2)on1`, the inhibition was 74.8% (active). On to `S=C1SCN(Cc2cccnc2)CN1Cc1cccnc1`, for which the inhibition was 76% (active). Regarding `CN1CCN(C2=C(Cl)C(=O)N(CCc3ccccc3)C2=O)CC1`, the inhibition is 46.6% (inactive). Consider `CCOC(=O)c1c(C)n(C)c2cc(-c3ccc(C)cc3)c(O)cc12`, for which the inhibition was 24.9% (inactive).

On to `CC1=C/C(=N\OS(=O)(=O)c2ccccc2)C(C(C)C)=CC1=O`, for which the inhibition was 88.5% (active). With `O=S(=O)(Nc1cccnc1)c1cccs1` the figure was 26.2% (inactive); with `O=C(CN(Cc1ccccc1)S(=O)(=O)c1ccc(S(=O)(=O)N2CCOCC2)cc1)Nc1ccccc1`, 27.6% (inactive); with `Cc1cc(Br)ccc1OCCn1ccnc1`, 43% (inactive). Next, `O=C(N/N=C/c1ccc2c(c1)OCO2)c1cccs1`: 51.4% (active); `c1cnc2c(c1)ccc1cccnc12`: 40.4% (inactive); `Cc1oc(-c2ccccc2Cl)nc1CSc1nc2c(c(=O)[nH]1)CCC2`: 31.5% (inactive). With `CCOP(=O)(C1=C(O)C(=O)C(C(C)(C)C)=CC1=O)c1ccccc1` (stereo not given) the figure was 24.9% (inactive).

As for `Cc1cccc(C)c1NC(=O)C(Cl)C(=O)c1ccccc1` (stereo not given), the inhibition is 12.7% (inactive). `CCOC(=O)n1c(=O)n(Cc2ccccc2)c2ccccc21`: the inhibition is 25.8% (inactive). On to `Clc1ccc(OCCOCCN2CCc3ccccc3C2)c(Cl)c1`, for which the inhibition is 52.3% (active). As for `CN(C)/C=N/n1cnc2ccccc2c1=O`, the inhibition was 23.6% (inactive).

For the compound `O=C(N/N=C/c1cccc(F)c1)c1c(O)c2ccccc2[nH]c1=O`, the inhibition is 31.5% (inactive).

With `CCOC(=O)c1c(C)c(C(=O)NCCCOC(C)C)c(C)n1C`, the inhibition was 26.2% (inactive).

As to `O=C(C[n+]1ccc(C(=O)N/N=C/c2ccc(OCc3ccccc3)cc2)cc1)c1ccccc1`, the inhibition was 58.6% (active). For the compound `CCOc1ccc(C(=O)C(CN2CCOCC2)c2ccccc2)cc1` (stereo not given), the inhibition is 51.9% (active). As to `O=C(O)/C=C/C(=O)OC1CC2CCC1C2` (stereo not given), the inhibition is 24.1% (inactive). In the case of `COc1ccc(N2CCN(CC(=O)NC(=O)NCc3ccco3)CC2)cc1`, the inhibition was 28.6% (inactive).

For the compound `NCCS`, the inhibition was 55.1% (active). Next, `CC(C)C(=O)Nc1ccc(Nc2ccccc2)cc1`: 58.4% (active); `Cc1ccc(NC2(C#N)C(=O)Nc3ccccc32)cc1` (stereo not given): 30.8% (inactive). In the case of `CCOC(=O)/C=C/C(=O)Nc1nccs1`, the inhibition is 45.4% (inactive). `CCN(CC)CCN1C(=O)c2ccccc2NC1c1ccc(N(C)C)cc1` (stereo not given): the inhibition was 25.7% (inactive).

On to `COc1cc(/C=C(\NC(C)=O)C(=O)Nc2cccc(O)c2)ccc1OC(C)=O`, for which the inhibition is 28.1% (inactive). Consider `Cc1ccsc1/C=N/NC(=O)c1ccco1`, for which the inhibition is 38.9% (inactive). With `Cc1ccc(C)c(NC(=O)CSc2nnc(-c3ccccc3)o2)c1` the figure was 32.8% (inactive); with `CCC(C)(C)NCC(=O)Nc1ccc(OC(F)(F)F)cc1`, 36.4% (inactive); with `COc1ccc(CNc2cccc(F)c2)cc1Br`, 62% (active).

Consider `Cc1sc2ncnc(N/N=C/c3ccccc3O)c2c1C`, for which the inhibition is 40.2% (inactive). `CCN(CC)S(=O)(=O)c1cccc(C(=O)N[C@H](C(=O)O)C(C)C)c1`: the inhibition is 33.2% (inactive). On to `CC1(C)CC(=O)c2cc(C(=O)O)c(=O)n(-c3ccccc3)c2C1`, for which the inhibition was 32% (inactive).

For the compound `O=C(c1ccc(Cl)c([N+](=O)[O-])c1)N(c1ccccn1)c1ccccn1`, the inhibition is 24.1% (inactive). With `CCOC(=O)C(=Cc1cc(=O)c(OC)co1)C(=O)OCC`, the inhibition was 79.3% (active). On to `O=C1N/C(=N\N=C\c2cccnc2)SC1Cc1ccc(SC(F)F)cc1` (stereo not given), for which the inhibition was 24.2% (inactive).

As to `Cc1ccc2oc(-c3ccc(NC(=O)c4cccnc4)cc3)nc2c1`, the inhibition was 44.6% (inactive).

For the compound `N#CC(C#N)=c1ccc2c(c1)N1C3=C(CCCC3)CC3CCCCC31N=2` (stereo not given), the inhibition was 7.95% (inactive). For `CCOC(=O)c1cccnc1SCC(=O)NCc1ccccc1`, the inhibition was 41.5% (inactive). Take `O=C1C=CCC(/C=C/c2ccccc2)O1` (stereo not given): the inhibition is 69.2% (active). For the compound `CC(=O)c1ccc(S(=O)(=O)N2CCCC2)cc1`, the inhibition is 23.6% (inactive). Consider `CCCCN(C)C(=O)c1nc2ccccn2c1CNCCCn1ncc2ccccc21`, for which the inhibition is 16.4% (inactive). On to `Cc1ccc(-c2csc(NC(=O)c3ccc(F)cc3)c2C(=O)O)cc1`, for which the inhibition is 89.8% (active). As to `Cc1nc(C)c(/C(O)=C/c2nc3ccccc3oc2=O)s1`, the inhibition is 44.5% (inactive).

Take `COc1cc(CNC2CCCCCCC2)cc(Br)c1OCC#N`: the inhibition was 38.8% (inactive). Consider `COc1ccccc1NC1=C(N2CCCCC2)C(=O)c2ccccc2C1=O`, for which the inhibition was 49.1% (inactive). `Cc1ccc(S(=O)(=O)N(C(=O)c2ccncc2)c2ccc(OC(=O)c3ccncc3)c3ccccc23)cc1`: the inhibition is 28.8% (inactive). As to `CC/C(=N\NC(=O)c1ccccc1Cl)c1ccc(Br)s1`, the inhibition is 38.6% (inactive). Turning to `O=C(OCCN1CCCCC1)c1cc2ccccc2o1`, the inhibition was 22.6% (inactive). Next, `Cc1ccc(C(C[N+](=O)[O-])c2c(C)[nH]n(-c3ccccc3)c2=O)cc1` (stereo not given): 78.1% (active); `Cc1cccc(C(=O)NCc2ccc(S(N)(=O)=O)cc2)c1[N+](=O)[O-]`: 36.4% (inactive).

By inhibition is commonly meant the change of the read-out against control, counted positive when it falls.
